Measurements as given in PubChem BioAssay AID1159580 (chemical genetic matrix, 2015).
Out of some 5,500 compounds screened, about 2,000 (36%) were called active. Roughly 18% stayed inconclusive and do not appear here. Cut-off read from the data, not from the text of the source: active = normalized growth mostly below about 0.91 (no sharp cut-off); inconclusive = no clear call, values can overlap the other calls; inactive = mostly above about 0.92. Some of the results follow.

Assay: chemical genetic growth profiling, strain panel (AID 1159580);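 note: tested at 20 µM; growth read once vehicle control cultures reached saturation at 30 °C; 1 = growth at the plate median or of vehicle wells; lower values mean less growth of the strain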
Details: S. cerevisiae deletion strains, growth OD
[1] = locus YDL101C, strain DUN1, active compounds read low
[2] = locus YHR030C, strain SLT2, active compounds read low
[3] = locus YAR019C, strain CDC15, active compounds read low
[4] = locus YBL105C, strain PKC1, active compounds read low
[5] = locus YBR135W, strain CKS1, active compounds read low
[6] = locus YBR136W, strain MEC1, active compounds read low
[7] = locus YBR160W, strain CDC28, active compounds read low
[8] = locus YDL017W, strain CDC7, active compounds read low
[9] = locus YDL028C, strain MPS1, active compounds read low
[10] = locus YDL108W, strain KIN28, active compounds read low
[11] = locus YDL132W, strain cdc53, active compounds read low
[12] = locus YDL214C, strain PRR2, active compounds read low
[13] = locus YDR052C, strain DBF4, active compounds read low
[14] = locus YDR054C, strain cdc34, active compounds read low
[15] = locus YDR226W, strain ADK1, active compounds read low
[16] = locus YDR477W, strain SNF1, active compounds read low
[17] = locus YER123W, strain YCK3, active compounds read low
[18] = locus YER133W, strain GLC7, active compounds read low
[19] = locus YFL009W, strain cdc4, active compounds read low
[20] = locus YFL029C, strain CAK1, active compounds read low
[21] = locus YFR003C, strain YPI1, active compounds read low
[22] = locus YFR019W, strain FAB1, active compounds read low
[23] = locus YFR028C, strain CDC14, active compounds read low
[24] = locus YGR040W, strain KSS1, active compounds read low
[25] = locus YGR052W, strain FMP48, active compounds read low
[26] = locus YGR092W, strain DBF2, active compounds read low
[27] = locus YHR079C, strain IRE1, active compounds read low
[28] = locus YHR082C, strain KSP1, active compounds read low
[29] = locus YHR205W, strain SCH9, active compounds read low
[30] = locus YIL147C, strain SLN1, active compounds read low
[31] = locus YJL095W, strain BCK1, active compounds read low
[32] = locus YJL128C, strain PBS2, active compounds read low
[33] = locus YJL157C, strain FAR1, active compounds read low
[34] = locus YJR016C, strain ILV3, active compounds read low
[35] = locus YJR066W, strain TOR1 (second series), active compounds read low
[36] = locus YJR066W, strain TOR1, active compounds read low
[37] = locus YKL048C, strain ELM1, active compounds read low
[38] = locus YKL067W, strain YNK1, active compounds read low
[39] = locus YKL101W, strain HSL1, active compounds read low
[40] = locus YKL193C, strain SDS22, active compounds read low
[41] = locus YKL203C, strain TOR2, active compounds read low
[42] = locus YLR113W, strain HOG1, active compounds read low
[43] = locus YLR133W, strain CKI1, active compounds read low
[44] = locus YLR403W, strain SFP1, active compounds read low
[45] = locus YML070W, strain DAK1, active compounds read low
[46] = locus YMR001C, strain CDC5, active compounds read low
[47] = locus YMR205C, strain PFK2 (second series), active compounds read low
[48] = locus YMR277W, strain FCP1, active compounds read low
[49] = locus YNL006W, strain LST8, active compounds read low
[50] = locus YNL020C, strain ARK1, active compounds read low
[51] = locus YNL161W, strain CBK1, active compounds read low
[52] = locus YNL183C, strain NPR1, active compounds read low
[53] = locus YNL207W, strain RIO2, active compounds read low
[54] = locus YNL222W, strain SSU72, active compounds read low
[55] = locus YNL307C, strain MCK1 (second series), active compounds read low
[56] = locus YOL078W, strain AVO1, active compounds read low
[57] = locus YOL136C, strain PFK27, active compounds read low
[58] = locus YOR061W, strain CKA2, active compounds read low
[59] = locus YOR119C, strain RIO1, active compounds read low
[60] = locus YOR231W, strain MKK1, active compounds read low
[61] = locus YOR329C, strain SCD5, active compounds read low
[62] = locus YPL031C, strain PHO85, active compounds read low
[63] = locus YPL153C, strain RAD53, active compounds read low
[64] = locus YPL204W, strain HRR25, active compounds read low
[65] = locus YPL209C, strain IPL1, active compounds read low
[66] = locus YPL256C, strain CLN2, active compounds read low
[67] = locus YPR025C, strain CCL1, active compounds read low
[68] = locus YPR106W, strain ISR1, active compounds read low
[69] = locus YPR111W, strain DBF20, active compounds read low
[70] = strain NNK1, active compounds read low
[71] = strain TSCII, active compounds read low

Measured: normalized growth

COC(=O)C1=C(Nc2ccc(Cl)cc2)CSC1
active: locus YDL134C, strain PPH21, active compounds read low 0.773 | locus YEL061C, strain CIN8, active compounds read low 0.771 | [2] 0.203 | locus YJL187C, strain SWE1, active compounds read low 0.902 | locus YKL190W, strain CNB1, active compounds read low 0.834 | locus YLR039C, strain RIC1, active compounds read low 0.455 | locus YLR085C, strain ARP6, active compounds read low 0.368 | locus YLR262C, strain YPT6, active compounds read low 0.468 | locus YML094W, strain GIM5, active compounds read low 0.833 | locus YMR307W, strain GAS1, active compounds read low 0.417 | locus YNL298W, strain CLA4 (second series), active compounds read low 0.676 | locus YNR030W, strain Alg12, active compounds read low 0.759 | locus YOL006C, strain TOP1, active compounds read low 0.522 | locus YPL241C, strain CIN2, active compounds read low 0.742 | locus YPR135W, strain CTF4, active compounds read low 0.314
inactive: locus YAL013W, strain DEP1, active compounds read low 0.956 | locus YBR229C, strain ROT2, active compounds read low 0.967 | locus YCL061C, strain MRC1, active compounds read low 0.959 | [1] 0.941 | locus YDR150W, strain NUM1, active compounds read low 0.929 | locus YGR078C, strain PAC10, active compounds read low 0.949 | locus YHR087W, strain rtc3, active compounds read low 0.962 | locus YJR075W, strain HOC1, active compounds read low 0.911 | locus YLR058C, strain SHM2 (second series), active compounds read low 0.969 | locus YMR219W, strain ESC1, active compounds read low 0.972 | locus YMR263W, strain SAP30, active compounds read low 0.953 | locus YNL153C, strain GIM3, active compounds read low 0.965 | locus YNL322C, strain KRE1, active compounds read low 0.97 | locus YPL055C, strain LGE1, active compounds read low 0.811

Fc1ccc(N/N=C\Cc2nnnn2-c2ccccc2)c(F)c1
active: [12] 0.554 | [16] 0.332 | [17] 0.283 | [18] 0.592 | [22] 0.414 | [24] 0.478 | [25] 0.302 | [26] 0.122 | [2] 0.387 | [27] 0.366 | [28] 0.571 | [31] 0.16 | [33] 0.519 | [35] 0.246 | [36] 0.356 | [37] 0.55 | [38] 0.427 | [39] 0.341 | [41] 0.481 | [42] 0.426 | [43] 0.55 | [44] 0.429 | [45] 0.249 | [47] 0.646 | [50] 0.536 | [52] 0.358 | [55] 0.189 | [57] 0.385 | [58] 0.222 | [59] 0.408 | [60] 0.328 | [62] 0.315 | [63] 0.359 | [64] 0.406 | [66] 0.537
inactive: [3] 0.957 | [4] 0.951 | [5] 0.947 | [6] 0.952 | [7] 0.961 | [8] 0.956 | [9] 0.955 | [1] 0.967 | [10] 0.948 | [11] 0.952 | [13] 0.946 | [14] 0.904 | [15] 0.95 | [19] 0.954 | [20] 0.955 | [21] 0.955 | [23] 0.953 | [29] 0.622 | [30] 0.958 | [32] 0.963 | [34] 0.973 | [40] 0.954 | [46] 0.951 | [48] 0.952 | [49] 0.962 | [51] 0.954 | [53] 0.952 | [54] 0.954 | [56] 0.947 | [61] 0.964 | [65] 0.958 | [67] 0.956 | [68] 0.976 | [69] 0.97 | [70] 0.971 | [71] 0.945

Clc1ccccc1N/N=C\Cc1nnnn1-c1ccccc1
inactive: [3] 0.982 | [4] 0.966 | [5] 0.962 | [6] 0.966 | [7] 0.97 | [8] 0.98 | [9] 0.972 | [1] 0.976 | [10] 0.974 | [11] 0.953 | [12] 0.904 | [13] 0.974 | [14] 0.96 | [15] 0.972 | [16] 0.898 | [17] 0.729 | [18] 0.91 | [19] 0.965 | [20] 0.966 | [21] 0.97 | [22] 0.831 | [23] 0.957 | [24] 0.91 | [25] 0.827 | [2] 0.924 | [27] 0.85 | [28] 0.951 | [29] 0.863 | [30] 0.971 | [31] 0.716 | [32] 0.951 | [33] 0.893 | [34] 0.96 | [35] 0.774 | [36] 0.888 | [37] 0.92 | [38] 0.89 | [39] 0.889 | [40] 0.966 | [41] 0.929 | [42] 0.923 | [43] 0.888 | [44] 0.814 | [45] 0.787 | [46] 0.967 | [47] 0.92 | [48] 0.969 | [49] 0.98 | [50] 0.878 | [51] 0.974 | [52] 0.89 | [53] 0.958 | [54] 0.973 | [55] 0.669 | [56] 0.962 | [57] 0.795 | [59] 0.924 | [60] 0.845 | [61] 0.971 | [62] 0.853 | [63] 0.832 | [64] 0.818 | [65] 0.967 | [66] 0.99 | [67] 0.973 | [68] 0.98 | [69] 0.963 | [70] 0.992 | [71] 0.963
active: [26] 0.282 | [58] 0.567
